From PubChem BioAssay AID743025 (Vanderbilt Specialized Chemistry Center, 2013)
Calls of active or inactive are those of the source.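 How the source made its calls: active means IC50 below 10 µM at human M5 in a calcium flux test, acting as a negative modulator; inactive means the rest.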

target: Muscarinic acetylcholine receptor M5 (Homo sapiens) (UniProt P08912); experiment: inhibition of ACh-evoked M5 calcium signal – cell-based, single concentration, human M5 (AID 743025); details: CHO-K1 hM5, ACh EC80 calcium flux, Fluo-4; at 10 µM; hits give low values
Sequence (P08912 whole entry, looked up): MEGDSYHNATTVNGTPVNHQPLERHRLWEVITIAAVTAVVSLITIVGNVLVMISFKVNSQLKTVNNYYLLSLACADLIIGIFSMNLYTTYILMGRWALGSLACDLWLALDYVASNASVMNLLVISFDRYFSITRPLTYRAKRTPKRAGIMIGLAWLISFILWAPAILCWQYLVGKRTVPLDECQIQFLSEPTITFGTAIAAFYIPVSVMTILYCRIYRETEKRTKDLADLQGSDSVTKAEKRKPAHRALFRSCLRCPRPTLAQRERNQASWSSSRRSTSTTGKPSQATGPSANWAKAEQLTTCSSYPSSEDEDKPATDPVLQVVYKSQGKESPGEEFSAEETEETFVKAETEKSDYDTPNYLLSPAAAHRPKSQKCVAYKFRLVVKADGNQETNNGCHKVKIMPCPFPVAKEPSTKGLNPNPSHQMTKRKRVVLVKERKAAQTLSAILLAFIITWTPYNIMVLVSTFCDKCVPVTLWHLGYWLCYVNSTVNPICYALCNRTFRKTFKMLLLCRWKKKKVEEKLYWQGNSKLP

Row | SMILES | activity remaining
1 | O=C1c2ccccc2C2(c3ccc(F)cc3)NCCN12 (stereo unspecified) | 77.6% (inactive)
2 | O=C(c1ccccn1)N1CCN2C(=O)c3ccccc3C12c1ccc(Cl)cc1 (stereo unspecified) | 88.9% (inactive)
3 | CC(C)(C)C(=O)N1CCN2C(=O)c3ccccc3C21c1ccccc1 (stereo unspecified) | 83.6% (inactive)
4 | O=C(c1ccc(SC(F)(F)F)cc1)N1CCN2C(=O)c3ccccc3C12c1ccc(Cl)cc1 (stereo unspecified) | 4.43% (active)
5 | CS(=O)(=O)c1ccc(C23c4ccccc4C(=O)N2CCN3C(=O)c2ccc(F)c(F)c2)cc1 (stereo unspecified) | 77.3% (inactive)
6 | O=C(c1ccc(OCc2ccccc2)cc1)N1CCN2C(=O)c3ccccc3C12c1ccccc1 (stereo unspecified) | 75.1% (inactive)
7 | CCCCCC(=O)N1CCN2C(=O)c3ccccc3C12c1ccccc1 (stereo unspecified) | 75.3% (inactive)
8 | O=C(c1ccc(OC(F)(F)F)cc1)N1CCN2C(=O)c3ncccc3C12c1ccccc1 (stereo unspecified) | 73.1% (inactive)
9 | O=C(Nc1ccc(Cl)cc1)N1CCN2C(=O)c3ccccc3C12c1ccccc1 (stereo unspecified) | 78.2% (inactive)
10 | O=C(c1ccc(F)cc1)N1CCCN2C(=O)c3ccccc3C12c1ccc(Cl)cc1 (stereo unspecified) | 76% (inactive)
11 | O=C(c1cccc(C(F)(F)F)c1)N1CCN2C(=O)c3ccccc3C12c1ccc(Cl)cc1 (stereo unspecified) | 1.89% (active)
12 | O=C(c1ccc(C(F)(F)F)cc1)N1CCCN2C(=O)c3ccccc3C12c1ccc(Cl)cc1 (stereo unspecified) | 75.7% (inactive)
13 | O=C(c1ccc(C(=O)C(F)(F)F)cc1)N1CCN2C(=O)c3ccccc3C12c1ccccc1 (stereo unspecified) | 90% (inactive)
14 | O=C(c1ccc(C(F)(F)F)cc1)N1CCN2C(=O)c3ncccc3C12c1ccccc1 (stereo unspecified) | 72.2% (inactive)
15 | O=C1c2ccccc2C2(c3ccccc3)N1CCN2C(=S)Nc1cccc(Cl)c1 (stereo unspecified) | 93% (inactive)
16 | O=C(c1ccc(Oc2ccccc2)cc1)N1CCN2C(=O)c3ccccc3C12c1ccccc1 (stereo unspecified) | 75.1% (inactive)
17 | Cc1ccc(C23NCCN2C(=O)c2ccccc23)cc1 (stereo unspecified) | 77.4% (inactive)
18 | Cc1ccc(C(=O)N2CCCN3C(=O)c4ccccc4C23c2ccc(Cl)cc2)cc1 (stereo unspecified) | 74.8% (inactive)

Row | SMILES | activity remaining
19 | COc1ccc(C(=O)N2CCN3C(=O)c4ccccc4C23c2ccc(Cl)cc2)cc1F (stereo unspecified) | 74% (inactive)
20 | CN(C)c1ccc(C(=O)N2CCN3C(=O)c4ccccc4C23c2ccccc2)cc1 (stereo unspecified) | 88% (inactive)
21 | O=C(c1ccc(SC(F)(F)F)cc1)N1CCCN2C(=O)c3ccccc3C12c1ccc(Cl)cc1 (stereo unspecified) | 78.5% (inactive)
22 | O=C1CCC2(c3ccccc3)Nc3ccccc3N12 (stereo unspecified) | 81.8% (inactive)
23 | O=C(c1cc(F)cc(F)c1)N1CCCN2C(=O)c3ccccc3C12c1ccc(Cl)cc1 (stereo unspecified) | 76.8% (inactive)
24 | Cc1ccc(C(=O)N2CCN3C(=O)c4ncccc4C23c2ccccc2)cc1 (stereo unspecified) | 63.1% (inactive)
25 | COc1ccc(C(=O)N2CCN3C(=O)c4ccccc4C23c2ccccc2)cc1 (stereo unspecified) | 77.7% (inactive)
26 | O=C(c1ccc(OC(F)(F)F)cc1)N1CCN2C(=O)c3ccccc3C12c1ccccc1 (stereo unspecified) | 1.8% (active)
27 | COc1ccc(C23c4ccccc4C(=O)N2CCN3C(=O)c2ccccc2C)cc1 (stereo unspecified) | 49.9% (active)
28 | Cc1ccc(S(=O)(=O)N2CCN3C(=O)c4ccccc4C32c2ccccc2)cc1 (stereo unspecified) | 73.4% (inactive)
29 | COc1ccc(C23c4ccccc4C(=O)N2CCN3C(=O)c2ccc(C(F)(F)F)cc2)cc1 (stereo unspecified) | 48% (active)
30 | O=C(c1ccccn1)N1CCN2C(=O)c3ncccc3C12c1ccccc1 (stereo unspecified) | 73.7% (inactive)
31 | Cc1ccc(C23c4ccccc4C(=O)N2CCN3C(=O)c2ccc(SC(F)(F)F)cc2)cc1 (stereo unspecified) | 10.9% (active)
32 | O=C(c1ccccc1)c1ccccc1C(=O)N1CCN(C(=O)c2ccccc2)CC1 | 85.5% (inactive)
33 | O=C(c1cc(Cl)cc(Cl)c1)N1CCN2C(=O)c3ccccc3C12c1ccccc1 (stereo unspecified) | 5.4% (active)
34 | CC(C)(C)NC(=O)N1CCCN2C(=O)c3ccccc3C12c1ccccc1 (stereo unspecified) | 83.3% (inactive)
35 | O=C(c1cccc(F)c1)N1CCN2C(=O)c3ccccc3C12c1ccccc1 (stereo unspecified) | 86% (inactive)
36 | O=C(c1ccncc1)N1CCN2C(=O)c3ccccc3C12c1ccc(Cl)cc1 (stereo unspecified) | 72.4% (inactive)
